These results are taken from PubChem BioAssay AID720582 (The Scripps Research Institute Molecular Screening Center, 2013).

Structures are written as SMILES. About 2,300 (0.62%) of roughly 370,000 compounds were called active.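 Rule for the calls: active = inhibition above a per-campaign cutoff equal to the mean of compounds falling between control-based bounds plus 3 SD (cut at about 20% in these data); inactive = the rest.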 What follows is part of a selection rich in actives, with near analogues and random picks from the rest.

Sequence of Disintegrin and metalloproteinase domain-containing protein 10 (Homo sapiens) (O14672 214-748 limits assumed): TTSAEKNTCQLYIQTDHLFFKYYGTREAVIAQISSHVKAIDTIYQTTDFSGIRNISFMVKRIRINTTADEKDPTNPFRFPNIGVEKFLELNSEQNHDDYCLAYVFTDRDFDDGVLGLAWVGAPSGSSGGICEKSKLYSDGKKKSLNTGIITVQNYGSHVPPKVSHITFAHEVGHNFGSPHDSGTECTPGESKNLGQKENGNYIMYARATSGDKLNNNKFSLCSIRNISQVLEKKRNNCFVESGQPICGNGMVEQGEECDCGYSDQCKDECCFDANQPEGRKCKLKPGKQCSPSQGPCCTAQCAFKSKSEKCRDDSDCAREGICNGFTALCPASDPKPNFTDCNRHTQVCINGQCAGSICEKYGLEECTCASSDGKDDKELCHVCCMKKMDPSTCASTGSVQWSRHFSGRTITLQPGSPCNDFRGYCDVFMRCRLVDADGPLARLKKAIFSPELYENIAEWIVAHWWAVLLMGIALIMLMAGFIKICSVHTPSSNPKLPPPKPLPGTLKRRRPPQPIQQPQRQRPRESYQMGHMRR

This assay addresses Disintegrin and metalloproteinase domain-containing protein 10 (Homo sapiens) (UniProt O14672). Put plainly: human ADAM10 inhibitors, primary screen, biochemical, QFRET, HTS (AID 720582).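 Note: 0% = DMSO wells while the 100% control is not disclosed.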 Conditions: recombinant ADAM10, EDANS/DABCYL FRET peptide cleavage, 3 h; at 7 µM; active compounds read high.
A word on the inhibition: it is the change of the read-out against control, counted positive when it falls. With `C#CCN([C@H](C(=O)OC)C(C)CC)S(=O)(=O)c1ccccc1Br` (some centres not stated), the inhibition is 5.73% (inactive).

Consider `COC(=O)[C@@]12C[C@@H](CC(=O)NCCCCc3ccccc3)C(=O)N(CCc3ccc(OC)c(OC)c3)C1=CCC(C)(C)C2`, for which the inhibition is 20.4% (active). Consider `O=C(NCc1cccs1)C1CCN(S(=O)(=O)c2ccccc2[N+](=O)[O-])CC1`, for which the inhibition was 7.43% (inactive).

On to `CC(C)(C)OC(=O)N1CCC(NC(=O)c2[nH]cnc2C(=O)N[C@@H](Cc2ccccc2)C(=O)OCc2ccccc2)CC1`, for which the inhibition was 26.5% (active). For `COC(=O)CC1CCc2cc(C)cc(C(CC(C)C)NC(=O)[C@H](CC(C)C)NC(=O)OCc3ccccc3)c2O1` (some centres not stated) the value was -2.1% (inactive); for `COc1ccc(Cl)cc1NC(=O)CN(C)C(=O)CNC(=O)C12CC3CC(CC(C3)C1)C2`, 0.24% (inactive); for `CCC1(C)Cc2c(sc3nnn(CC(=O)Nc4ccc(Cl)cc4)c(=O)c23)CO1` (configuration not stated), 20.1% (active). `Cc1ccccc1-n1c(SCC(=O)Nc2cccc3ccccc23)nc(O)cc1=O`: the inhibition is 27% (active).

Regarding `C[C@H]1CN(c2ccc(Br)cc2)C(=O)[C@@H]1CC(=O)Nc1ccc(Br)cc1`, the inhibition is -2.69% (inactive). On to `CC1=C(C(=O)N2CCOCC2)CC(CC(=O)NCc2cccs2)C(=O)N1CCCN1CCCC1=O` (configuration not stated), for which the inhibition was -13.7% (inactive). To `O=C(Nc1cc(Cl)cc(Cl)c1)OCCN1CCCC12CCC(c1ccccc1)CC2` (configuration not stated) belongs 4.69% (inactive). To `Cc1ccc(Cn2cc(CN3[C@@H](C)COc4cc(Br)ccc4S3(=O)=O)nn2)cc1` belongs -3.91% (inactive); to `COc1cccc(C2CC(c3cccs3)=NN2C(=O)CSC2=NCCS2)c1OC` (configuration not stated), -3.83% (inactive). For `C#CCN(C[C@@H]1[C@@H](OC(=O)NC2CC2)[C@@H](OC(=O)NC2CC2)Cn2c(=O)ccc(=O)n21)S(=O)(=O)c1ccc(C)cc1` the value was -5.52% (inactive); for `N#Cc1cccc(C(=O)NCC2CCN(C(=O)C(=O)c3cc4ccccc4o3)CC2)c1`, 1.47% (inactive); for `O=C(Oc1cccc(N2C(=O)C3C4c5ccccc5C(c5ccccc54)C3C2=O)c1)c1ccco1` (configuration not stated), 20.3% (active). On to `C[C@@H]1NC(=O)[C@@]2(C)[C@@H](c3ccccc3)[C@H]3COc4ccccc4[C@@H]3N2C1=O`, for which the inhibition was -7.53% (inactive). For `CC(C)(C)c1ccc(S(=O)(=O)NCC2CCN(C(=O)C(=O)c3cc4ccccc4o3)CC2)cc1` the value was 24.4% (active); for `O=[N+]([O-])c1cccc(S(=O)(=O)N2CCCCCC2)c1`, -4.84% (inactive); for `COc1ccc(C(=O)COC(=O)c2c(C)noc2C)cc1Cl`, 3.87% (inactive). For `O=C(c1ccccc1)c1ccc(-c2ccccc2C(=O)NC2CCCCN(Cc3ccc(Cl)cc3)C2=O)cc1` (configuration not stated), the inhibition is 0.76% (inactive).

For `O=C(Nc1cccc(S(=O)(=O)Nc2ccc(Cl)cc2)c1)c1ccc2c(c1)OCCO2`, the inhibition is 20.5% (active). With `COc1ccc(-n2c(COc3ccccc3)nnc2SCC(=O)Nc2ccc3c(c2)OCO3)cc1`, the inhibition was 2.97% (inactive).

Consider `Cn1c(Cc2cccs2)nnc1SCC(=O)Nc1ccccc1`, for which the inhibition is -5.09% (inactive). For the compound `CCc1ccc2c(c1)NC(=O)C2(C)Cc1ccc(OC(F)(F)F)cc1` (configuration not stated), the inhibition is 14.9% (inactive).

Regarding `O=C(C(=O)N1CCC(CNS(=O)(=O)Cc2ccccc2)CC1)c1cc2ccccc2o1`, the inhibition was 0.44% (inactive). As for `O=C(c1ccncc1)N1CC[C@H]2[C@H](CCCN2Cc2ccc(F)cc2)C1`, the inhibition is -25.2% (inactive). To `O=C(CSCc1ccc(Br)cc1)Nc1ccc(S(=O)(=O)N2CCCCCC2)cc1` belongs 24.1% (active); to `O=C(Nc1ccc(Cl)c(Cl)c1)N1CC=C(c2ccccc2)CC1`, -19.8% (inactive); to `COC(=O)[C@]12C[C@H](CC(=O)NCc3ccccc3)C(=O)N(CCc3ccc(OC)c(OC)c3)C1=C[C@H](C(C)(C)C)O[C@@H]2C`, 10.1% (inactive).

On to `Cc1ccc(OCC(=O)Nc2ccc(C(=O)O)cc2NC(=O)COc2ccc(C)c(C)c2)cc1C`, for which the inhibition was -2.89% (inactive). To `c1csc(-c2nnc(SCc3nc4ccccc4[nH]3)o2)c1` belongs -40.8% (inactive); to `COc1ccc(N2C(=O)C(CC(=O)Nc3ccccc3)N(Cc3ccc(OC)c(OC)c3)C2=O)cc1` (configuration not stated), 0.53% (inactive). To `COc1cccc(CNC(=O)C2CCCN(c3nc4ccccc4o3)C2)c1OC` (configuration not stated) belongs 2.5% (inactive); to `Cc1ccc(C)c(NC(=S)NNC(=O)c2csc(C)c2)c1`, 24.9% (active). For `C=CCOC/C=C/C#CCN(CC=C)Cc1ccc(OC)cc1OC` the value was -0.01% (inactive); for `CCC(CO)Nc1cccc2c1S(=O)(=O)N(Cc1cn(Cc3ccccc3C(F)(F)F)nn1)Cc1ccccc1O2` (configuration not stated), -15.3% (inactive); for `COC(=O)[C@@]12CCCCC=C1N(CCc1ccc(Cl)cc1)C(=O)[C@H]2CC(=O)NCc1ccc(OC)c(OC)c1`, 5.19% (inactive).

As for `COC(=O)[C@@]12C[C@@H](CC(=O)NCCCCc3ccccc3)C(=O)N(Cc3ccccc3)C1=CCC(C)(C)C2`, the inhibition was 14.6% (inactive).

On to `COc1cc(Cl)cc(C2NC(=O)NC(C)=C2C(=O)NCc2ccccc2)c1O` (configuration not stated), for which the inhibition is -4.94% (inactive).

As for `COc1ccc(S(=O)(=O)N2CCN(C(C)C(=O)Nc3ccc(C(C)C)cc3)CC2)cc1` (configuration not stated), the inhibition was 26.6% (active). For `O=C(NCCNc1ccc([N+](=O)[O-])cc1)c1cccc2c(Br)cccc12` the value was -54.2% (inactive). For `COc1ccc(Cl)cc1NC(=O)c1cccc(N2C(=O)C3CC=CCC3C2=O)c1` (configuration not stated) the value was 3.57% (inactive); for `Cc1[nH]c2ccccc2c1C(=O)CN1CC(C)CC(C)C1` (configuration not stated), -6.1% (inactive); for `COc1cc(/C=N/O)cc(Br)c1OS(=O)(=O)c1ccc(C)cc1`, 21.9% (active). For `O=C(CSc1nnc(-c2ccccn2)n1-c1ccc(Cl)cc1)Nc1ccccc1-c1ccccc1` the value was 1.01% (inactive); for `CCOc1ccc(Nc2oc(Cc3ccccc3)nc2C#N)cc1`, 23.6% (active).

For the compound `Cc1ccc(O)c(-c2cc(C(=O)NCc3ccccc3)[nH]n2)c1`, the inhibition is 12.6% (inactive). For `COc1ccc(OCC(=O)OCC(=O)Nc2ccc(S(=O)(=O)N3CCCCC3)cc2)cc1` the value was -5.59% (inactive); for `CC(=O)Nc1ccc(OC[C@@H](O)CN2CCC(C(O)(c3ccccc3)c3ccccc3)CC2)cc1`, 4.68% (inactive); for `CCOc1cc(NC(=O)c2ccccc2C(=O)O)c(OCC)cc1NC(=O)c1ccccc1F`, 26.7% (active).

Consider `Cc1ccc(NC(=O)Nc2cc(C)nn2-c2ccccc2)cc1`, for which the inhibition was -2.62% (inactive). For `O=C(CCNC(=O)c1ccc([N+](=O)[O-])cc1)Nc1ccccc1N1CCOCC1` the value was 1.54% (inactive); for `CC(c1c[nH]c2ccccc12)c1c(-c2ccccc2)n(C)c2ccccc12` (configuration not stated), -17.9% (inactive); for `O=C(CSc1nc2ccccc2n1Cc1ccccc1)NNC(=S)Nc1ccccc1`, 12.5% (inactive). For `COCCCNC(=O)C[C@H]1C[C@@]2(C(=O)OC)C(=C[C@H](C(C)(C)C)O[C@@H]2C)N(Cc2ccc(Cl)cc2Cl)C1=O`, the inhibition is 8.61% (inactive). To `Cn1c(Nc2ccccc2)cc(=O)n(C)c1=O` belongs 7.08% (inactive); to `C=CCN(C)CC#Cc1ccccc1`, -2.28% (inactive). For `COc1ccc(-c2cc(-c3nnc(SCc4ccc([N+](=O)[O-])cc4)n3N)[nH]n2)cc1` the value was 0.29% (inactive).

For the compound `C=CCC[C@@H](Cc1ccc(F)cc1)C(=O)O[C@H](CNC(=O)[C@H](CC=C)CC(=O)N(CCO)Cc1ccccc1)c1ccccc1`, the inhibition was 31.3% (active).

Regarding `c1cncc(CNc2ccnc(-c3ccc4c(c3)OCO4)n2)c1`, the inhibition was -4.61% (inactive). With `CCOc1ccc(-n2c(SCC(=O)Nc3cc(C)c(NC(=O)c4ccccc4)cc3OC)nnc2-c2cccs2)cc1`, the inhibition is 17.4% (inactive).
